# Measured values from PubChem BioAssay AID485364 (National Center for Advancing Translational Sciences (NCATS), 2010).
# “And” between values parts separate entries of the source, which are not always exact repeats. Identical values can stand only once. Screen size: about 360,000 compounds; about 11,000 (3.1%) were called active. Entries that show only a call come without a potency. About 4% were inconclusive and are not listed. Calls follow the shape of the dose curve; as a rule, active = well fitted inhibition curve with a large enough effect; inconclusive = small, poorly fitted or top-dose-only effect; inactive = no such curve, though single readings can be large or run the other way. Many of the other results were omitted from the sample, so actives are more common in it than they were. A structure can be active in one record and inactive in another.
# Biological target: Schistosoma mansoni thioredoxin glutathione reductase (TGR) (UniProt Q962Y6)
# Test: qHTS Assay for the Inhibitors of Schistosoma Mansoni Peroxiredoxins; also: nearly all actives have a fitted effect of over 60% in size
# Settings: purified TGR, DTNB reduction, TNB absorbance 405 nm; series mostly up to 114 µM
# How it was run: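 TGR 20 nM + NADPH 100 uM (dispensed conc.), cpd preinc 15 min RT; start with NADPH (500 uM addition) then DTNB (15 mM addition). Kinetic TNB absorbance, 405 nm filter. Four-parameter Hill fit across titration.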
# Potency is read from the fitted curve at half-maximal effect.
row,SMILES,Potency
1,Cc1ccccc1-c1nc(CS(=O)(=O)CC(=O)NC(C)c2ccccc2)c(C)o1 (stereo unspecified),inactive and 39.8 µM (active)
2,Cn1cncc1COC(=O)c1ccc(Cl)cc1,inactive
3,Cc1ccc(N(Cc2cc3ccccc3[nH]c2=O)C(=O)c2cccs2)cc1,inactive
4,CCc1ccc(NC(=O)N2CCN(C(=O)c3nsc4ccccc34)CC2)cc1,inactive
5,Cc1ccc(-c2noc(-c3nnn(-c4cccc(C(F)(F)F)c4)c3N)n2)cc1,inactive
6,Cc1cccc(C(C)C)c1NC(=O)C(NS(=O)(=O)c1cccc2nsnc12)c1ccccc1 (stereo unspecified),inactive
7,CN(C)c1nc(N(C)C)nc(N(C#N)CCCl)n1,1 µM (active)
8,COc1cc(OC)cc(C(=O)Nc2c(C(=O)Nc3ccc(F)cc3)oc3ccccc23)c1,inactive
9,CCOc1ccc(C2C(C#N)=C(N)N(N(C)C)C3=C2C(=O)CCC3)cc1 (stereo unspecified),inactive
10,Cc1ccc2cccc(NC(=O)c3cccc4ccccc34)c2n1,inactive
11,CCOc1ccc(S(=O)(=O)c2cn(Cc3ccc(OC)cc3)c3ccc(F)cc3c2=O)cc1,inactive
12,COC(=O)c1ccc(OC(=O)c2cnccn2)cc1,56.2 µM (active)
13,Cc1nnc(NC(=O)c2ccc3nccnc3c2)s1,inactive
14,CCCC(NS(=O)(=O)c1ccc(OC)cc1)C(=O)O (stereo unspecified),inactive
15,Cc1ccc(C(=O)Cn2cccn2)cc1,inactive
16,Cn1c(C(=O)N2CCC(C(=O)N3CCN(c4ccccc4)CC3)CC2)cc2sccc21,inactive
17,O=C(NCCc1ccccc1)c1ccc2c(c1)N(Cc1ccccc1)C(=O)c1ccccc1S2(=O)=O,inactive
18,O=[N+]([O-])c1ccc(N/N=C2/CCCCC2c2ccccn2)c([N+](=O)[O-])c1 (stereo unspecified),8.91 µM (active)
19,c1ccc(-c2nccc(-c3ccc(-n4cnc5ccccc54)cc3)n2)nc1,inactive
20,O=C(Nc1ccc(C(=O)OCc2cc(=O)n3nc(C4CC4)sc3n2)cc1)c1ccc(F)cc1,inactive
21,O=C(CSc1nnc(-c2cccnc2)n1Cc1ccco1)c1ccc(Cl)c(Cl)c1,22.4 µM (active)

row,SMILES,Potency
1,Cc1cccc2nc(-c3ccc(Cl)s3)c(Nc3ccc4c(c3)OCCO4)n12,inactive
2,Cn1cnc([N+](=O)[O-])c1Nc1ccccc1O,inactive
3,Cc1ccc(NC(=O)CCCNC(=O)c2ccc(Cl)cc2)cc1S(=O)(=O)N1CCCCC1,inactive
4,Cc1cc(C)c2oc(-c3cccc(NC(=O)c4cccc(F)c4)c3C)nc2c1,inactive
5,COc1ccc(C2C3=C(CCCC3=O)N(CC(=O)O)C3=C2C(=O)CCC3)cc1,inactive
6,Cc1ccc(N2C(=O)C3C4C=CC(CC4)C3C2=O)cc1Br (stereo unspecified),inactive
7,CC(=O)Nc1ccc(NC(=O)C2CCCN(S(=O)(=O)c3ccc4c(c3)CCCC(=O)N4)C2)cc1 (stereo unspecified),inactive
8,CCc1cc(CNC(=O)CC2C(=O)NCCN2CC2CCCCC2)on1 (stereo unspecified),inactive
9,Cc1ccc(S(=O)(=O)NCC(C)NS(C)(=O)=O)cc1 (stereo unspecified),inactive
10,CCc1ccc(CNCc2c(C(=O)O)n(Cc3ccc(F)cc3Cl)c3cc(OC)ccc23)cc1,inactive
11,CCC(=O)N1CCc2cc(CNS(=O)(=O)c3ccc(Br)s3)ccc21,inactive
12,COc1ccc(S(=O)(=O)Nc2cc3c(C(=O)OC(C)C)c(C)oc3c3ccccc23)cc1,inactive
13,COc1ccc(OC)c(-c2csc(-c3c(N)c(C(=O)c4ccccc4)n4ccccc34)n2)c1,inactive
14,CCOC(=O)C(Cc1ccccc1)NC(=O)CCc1c(C)nc2c(c(C)nn2-c2ccc(C)c(C)c2)c1C (stereo unspecified),inactive
15,Nc1nc(Sc2ncccc2[N+](=O)[O-])n[nH]1,inactive
16,COc1ccccc1N1CCN(S(=O)(=O)CCNC(=O)COc2ccc(F)cc2)CC1,inactive
17,CSc1ccccc1NC(=O)CCS(=O)(=O)c1nc(-c2cccs2)cc(C(F)(F)F)n1,12.6 µM (active)
18,COc1ccc(Cl)cc1NC(=O)CSc1nc(=O)[nH]c2c1CCCC2,inactive
19,Cc1ccc(Cl)cc1NC(=O)NC1COc2ccccc2C1 (stereo unspecified),inactive
20,Cc1ccc(N2C(=O)CC(Nc3cccc4ccccc34)C2=O)cc1 (stereo unspecified),22.4 µM (active)
21,Cc1cc(C)c(C#N)c(SCc2[nH]nc3c2C(c2ccccc2)C(C#N)=C(N)O3)n1 (stereo unspecified),22.4 µM (active)

row,SMILES,Potency
1,Cc1ccccc1CN1CCNC(=O)C1CC(=O)NCCC1=CCCCC1 (stereo unspecified),inactive
2,COc1ccccc1-c1cc(C(F)(F)F)nc(S(=O)(=O)CCCC(=O)Nc2ccc(F)cc2F)n1,inactive
3,Cc1csc2nc(COC(=O)c3ccccc3NC(=O)c3ccccc3Cl)cc(=O)n12,inactive
4,Cc1ccc(Nc2nnc(-c3ccc(C)c(S(=O)(=O)N4CCCCC4)c3)c3ccccc23)cc1,inactive
5,CCOc1ccccc1NC(=O)CSc1ncc(S(=O)(=O)c2ccc(C(C)(C)C)cc2)c(=O)[nH]1,inactive
6,O=c1cc(CCl)nc2scc(-c3ccccc3)n12,17.8 µM (active)
7,Nc1nc(SCC(=O)Nc2ccc(Cl)c([N+](=O)[O-])c2)n[nH]1,inactive
8,Cc1ccc(CNS(=O)(=O)c2ccc(-c3cc(C(F)(F)F)on3)s2)cc1,inactive
9,Cc1ccc(Cl)cc1N(C)C(=O)C1CCCN(c2ncnc3onc(-c4ccc(F)cc4)c23)C1 (stereo unspecified),inactive
10,COC(=O)c1ccc(/C=C2/C(=O)Oc3ccccc32)cc1,inactive
11,Cc1ccc(S(=O)(=O)c2nc(-c3cccs3)oc2NCc2cccnc2)cc1,inactive
12,CCOc1ccc(CNC(=O)CCc2c(C)nn(-c3ccc(N4CCCCC4)nn3)c2C)cc1,inactive
13,O=C(NC(=S)Nc1cc(C(F)(F)F)ccc1N1CCOCC1)c1ccc(-c2cccc(Cl)c2)o1,inactive
14,CNC(=O)c1c(NC(NC(=O)c2ccco2)C(=O)c2ccc(Cl)cc2)sc2c1CCCC2 (stereo unspecified),25.1 µM (active)
15,CCNCCC(=O)N1c2ccccc2Sc2ccc(NC(=O)OCC)cc21,inactive
16,Cc1ccc(S(=O)(=O)CC(=O)NC(C)c2ccccc2)cc1 (stereo unspecified),inactive
17,Cn1nc(-c2ccccc2)c(CO)c1Sc1ccccc1,inactive
18,COCCNC(=O)CSc1nc(-c2ccccc2)[nH]c1-c1ccc(C)cc1,inactive
19,CCc1cc(CNC(=O)CC2C(=O)NCCN2Cc2ccccc2C(F)(F)F)on1 (stereo unspecified),35.5 µM (active)
